Screens from PubChem.
HCMV antiviral: qHTS Assay for inhibitors of the human cytomegalovirus (HCMV). HFF cells, HCMV-luciferase reporter, 72 h; stronger effect = lower value. 410,000 compounds, 4.5% hits. AID 1259415, 2018. activity change, negative = inhibition, % at 57.5 µM; in the data active = activity change below about -60%; inconclusive = no clear call, values can overlap the other calls; inactive = above about -39%
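HFF cells seeded 16 h at 37C, treated with compounds, infected with luciferase-reporter HCMV at MOI 1 PFU/cell; luciferase read at 72 h post infection, normalized to buffer-only and Salinomycin controls.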
FMDV antiviral: High Throughput Screening for Foot and Mouth Disease Virus Antivirals. Potency, µM (titrated, usually from 57.9 µM), most hits filed as inhibitors. 410,000 compounds, 1.2% hits. FMDV antiviral cell-based qHTS; calls by dose curve; tested in HEK293T cells; also: read-out not given here; nearly all actives have a fitted effect of over 45% in size
LASV entry inh: qHTS for Inhibitors of binding or entry into cells for Lassa Virus. 300,000 compounds, 1.2% hits. AID 540256, 2011. Potency, µM (highest dose often 37.9 µM), usual class: inhibitors. Lassa virus pseudotype entry inhibition, cell reporter; calls by dose curve; tested in HEK293 cells; also: nearly all actives have a fitted effect of over 50% in size
MARV entry inh: qHTS for inhibitors of binding or entry into cells for Marburg Virus; AID 540276, 2011; 300,000 compounds, 1.8% hits; Potency, µM (series often up to 37.8 µM), most hits filed as inhibitors; Marburg virus pseudotyped entry inhibition, cell reporter; calls by dose curve; tested in HEK293 cells
HCV inh: qHTS Assay for Inhibitors of Hepatitis C Virus (HCV) | Huh7.5.1 HCVcc-Cre infection, luciferase reporter, 44 h | Potency, µM (doses to about 41.8 µM), hits mostly inhibitors | 340,000 compounds, 3.4% hits | AID 651820, 2012; active = well fitted inhibition curve with a large enough effect; inconclusive = small, poorly fitted or top-dose-only effect, or another doubt; inactive = no such curve, though single readings can be large or run the other way
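A cell-based infection assay in which seeded cells (1,000 per well) receive test compound after 4 h, are inoculated with HCVcc-Cre at approximately 0.5 moi, and are incubated 44 h before luminescence detection.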
Numbers stand for hits; n = inactive; u = inconclusive; x = no result given; ! = not active in a repeat. The list is not random: actives were taken first. Their share in the collection is about 7.9%.

SMILES	HCMV antiviral	FMDV antiviral	LASV entry inh	MARV entry inh	HCV inh
Cc1c(C(=O)N2CCC(C)CC2)sc2ncnc(N(C)c3ccccc3)c12	-65.9	u	n	u	u
CCOC(=O)c1cccn1C1C(=O)N(C)c2c(F)cccc21 (stereo not given)	n	x	x	x	x
CN(CC(=O)Nc1ccc(Cl)c(Cl)c1)CC(=O)N1CCCCCC1	n	n	x	x	x
COc1cccc(CN(C)C(=O)c2cc(COc3ccc4ncccc4c3)on2)c1	-86.2	11.2µM	u	n	5.62µM
CSc1ccccc1NC(=O)CSc1cccc[n+]1[O-]	-99.8	n	n	n	n
COc1ccc(NC(=S)NC(NC(=O)c2cccc(Cl)c2)C(Cl)(Cl)Cl)c([N+](=O)[O-])c1 (stereo not given)	-88.0	n	u	n	11.2µM!
Cc1nc2ccccc2c(=O)n1NC(=O)c1c(F)cccc1F	-68.7	n	x	x	n
C=CCOc1ccc(/C(O)=C2\C(=O)C(=O)N(CCCN3CCOCC3)[C@H]2c2ccc(OC)cc2)cc1	x	x	x	n	x
Oc1ccc(Cl)cc1Cc1cc(Cl)ccc1O	-89	u	u	u	u
COc1ccc2c(c1)[nH]c1c(C)nccc12	-94.6	u	x	x	u
CCOC(=O)N/N=C/c1ccccc1OCc1ccc(Cl)cc1	u	n	n	u	n
FC(F)(F)c1nc(-c2cccnc2)ncc1-c1nnnn1-c1ccccc1	n	n	n	n	u
CCOC(=O)C(=O)NCC(c1cccnc1)N1CCN(c2ccccc2)CC1 (stereo not given)	n	n	n	x	x
N#Cc1ccccc1NC(=O)CSc1ccc([N+](=O)[O-])cn1	-65.8	n	n	n	n
Oc1ccc(/C=N/Nc2ccnc3cc(Cl)ccc23)c(O)c1	n	n	x	n	10µM
Oc1ccc(Nc2ccnc3cc(Cl)ccc23)cc1	n	n	n	u	n
CCC(=O)N1CCC1(C)C(=O)Nc1ccc(OC(F)F)cc1 (stereo not given)	-63.3	n	x	x	x
COC(=O)COc1ccc(S(=O)(=O)NCc2ccccn2)cc1	n	n	n	n	n
COc1ccc(CCNC(=O)c2ccccc2NC(=O)C2=C(C)OCCS2)c(OC)c1	n	n	x	x	10µM
COc1ccc(N2CCN(CCCNC(=O)c3ccc4nc(CCc5ccccc5)oc4c3)CC2)cc1	n	u	10µM	x	x
O=C(CCNS(=O)(=O)c1ccc2c(c1)CCN2C(=O)C1CC1)Nc1ccc(OC(F)(F)F)cc1	n	n	u	x	x
CCCC(O)(CCC)C(=O)NN(C(=O)CCl)c1ccccc1	-81.2	u	u	u	u
Cc1ccc(S(=O)(=O)NC(=O)C2(C)CCN2C(=O)C2(c3ccc(Cl)cc3)CCC2)nc1 (stereo not given)	u	n	x	x	x
Cc1cc(Cl)c(OCCCN2CCCCC2)c(Br)c1	u	n	u	u	u
O=C(COc1cccc2c1CCN(Cc1ccc(Br)cc1)C2=O)NCc1ccco1	n	u	u	u	u
SMILES	HCMV antiviral	FMDV antiviral	LASV entry inh	MARV entry inh	HCV inh
O=C(CCCc1ccccc1)NCCN1CCOCC1	-100.4	n	n	n	n
CCc1cccc(CC)c1-n1nnc2c(sc3nc(C)cc(C)c32)c1=O	n	u	n	n	x
CC1CN(c2ncc(/C=N/NC(=O)c3ccccc3O)s2)CC(C)O1 (stereo not given)	n	n	n	n	n
COc1ccc(/C=C2\CCCC3C2=NN(C(=O)CSc2ncn[nH]2)C3c2ccc(OC)cc2)cc1 (stereo not given)	n	n	u	u	12.6µM
ClCCN(CCCl)c1ccc(C=NNc2ncccn2)cc1	n	n	u	u	u
CCOc1cc(C(=O)Nc2ccc(-c3nc4cc(Cl)ccc4o3)cc2)cc(OCC)c1OCC	n	n	n	x	x
COc1ccc(-c2nn(-c3ccccc3)cc2C(=O)N2c3ccc(C)cc3C3CN(C)CCC32)cc1 (stereo not given)	u	n	11.2µM	u	n
CCOc1cc(/C=N/NC(N)=S)cc(Br)c1OCc1ccccc1C	x	n	u	u	11µM
NC(=O)c1ccnc2c(O)cccc12	n	n	x	x	x
CCc1ccc(NC(=O)C(C)OC(=O)CC(NC(C)=O)c2ccccc2)cc1 (stereo not given)	n	n	n	n	n
O=c1c2cn[nH]c2nc(SCc2ccc3c(c2)OCCO3)n1-c1ccccc1	n	25.1µM	u	u	u
